“And” between values parts separate entries of the source, which are not always exact repeats. Equal entries are not always repeated. Results filed as inconclusive are left out. A structure can be active in one record and inactive in another. The source made the active and inactive calls. The call rests on the fitted dose curve; in most records, active means well fitted curve in the direction sought with a large enough effect; inconclusive means small, poorly fitted or top-dose-only effect, or another doubt; inactive means no such curve, though single readings can be large; an effect the other way counts as inactive or inconclusive.
What was measured:
[1] = BET inhibitor-based combinations targeting novel dependencies in MECOM-rearranged (r) AML: SET-2 cell line (AID 2202231); settings: SET-2 AML cells viability, CellTiter-Glo luminescence, 48 h; viability: stronger effect = lower value, concentration not given here; further: nearly all actives have a fitted effect of over 35% in size; further: potency means the concentration at half of the fitted maximal effect;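 on viability: plate controls were DMSO treated cells for no effect and wells without cells for full effect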
Method in brief: (§1)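 A 48 hr incubation preceded viability reading by CellTiter-Glo, with 15 min room-temperature development. Dose series had 11 points; normalization used DMSO and empty wells; AUC was computed and mean-centered per line as Z-AUC.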

[2] = BET inhibitor-based combinations targeting novel dependencies in MECOM-rearranged (r) AML: MV-4-11 cell line (AID 2202233); further: nearly all actives have a fitted effect of over 45% in size; further: potency means the concentration at half of the fitted maximal effect
Method in brief: (§2)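 Each compound is tested in an 11-point concentration series against 500 seeded cells/well for 48 hr. The luminescent viability signal is normalized to DMSO and blank wells, then reduced to AUC and a cell-line-centred Z-AUC.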

[3] = BET inhibitor-based combinations targeting novel dependencies in MECOM-rearranged (r) AML: HNT-34 cell line (AID 2202234); further: nearly all actives have a fitted effect of over 35% in size; further: potency means the concentration at half of the fitted maximal effect
Method in brief: as §2

[4] = BET inhibitor-based combinations targeting novel dependencies in MECOM-rearranged (r) AML: UCSD-AML1 cell line (AID 2202235); further: nearly all actives have a fitted effect of over 40% in size; further: potency means the concentration at half of the fitted maximal effect
Method in brief: as §2

[5] = BET inhibitor-based combinations targeting novel dependencies in MECOM-rearranged (r) AML: AML-191 cell line (AID 2202236;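 further: plate controls were vehicle wells for no effect and wells without cells for full effect; nearly all actives have a fitted effect of over 35% in size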)
Method in brief: as §1

[6] = BET inhibitor-based combinations targeting novel dependencies in MECOM-rearranged (r) AML: AML-194 cell line (AID 2202237;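 further: plate controls were vehicle wells for no effect and wells without cells for full effect; nearly all actives have a fitted effect of over 40% in size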)
Method in brief: as §1

[7] = BET inhibitor-based combinations targeting novel dependencies in MECOM-rearranged (r) AML: OCI-AML3 cell line (AID 2202232); settings: Potency: OCI-AML3 viability; further: nearly all actives have a fitted effect of over 35% in size; further: potency means the concentration at half of the fitted maximal effect
Method in brief: as §1

[8] = target: Aldehyde dehydrogenase 1A1 (Homo sapiens) (UniProt P00352); assay: qHTS for Inhibitors of the Aldehyde Dehydrogenase Family (ALDH1A1) Confirmatory screens (AID 2061316); further: potency means the concentration at half of the fitted maximal effect; nearly all actives have a fitted effect of over 65% in size

With `CNC(=O)Cn1cc(-c2ccc3c(c2)C(F)CC32NC(=O)N(CC(=O)N(Cc3ccc(F)cc3)[C@@H](C)C(F)(F)F)C2=O)cn1` (some centres undefined) the Potency [1] was 3.72 µM (active), the viability [1] was 103% (inactive) and the Potency [2] was 11800 nM (active). The Potency [3] was 74.2 nM (active), the Potency [4] was 118 nM (active) and inactive and the Potency [5] was “inactive”. For the same molecule, the Potency [6] was “inactive”.
With `CCc1c(-c2ccccc2C)nc2c(C#N)c[nH]n2c1=O` the viability [1] was 112% (inactive) and 125% (inactive), the Potency [7] was “inactive” and the Potency [2] was “inactive”. For the same molecule, the Potency [3] was “inactive”, the Potency [4] was 1.2 nM (active) and inactive and the Potency [5] was “inactive”.
With `CCCCCCCCCCCCCCCCCCCCCCO` the viability [1] was 112% (inactive), the Potency [7] was “inactive” and the Potency [2] was “inactive”. The Potency [3] was “inactive” and the Potency [4] was “inactive”.
For `CC1=C2[N-][C@H]([C@H](CC(N)=O)[C@@]2(C)CCC(=O)NC[C@@H](C)OP(=O)([O-])O[C@H]2[C@@H](O)[C@@H](n3cnc4cc(C)c(C)cc43)O[C@@H]2CO)[C@]2(C)N=C(C(C)=C3N=C(C=C4N=C1[C@@H](CCC(N)=O)C4(C)C)[C@@H](CCC(N)=O)[C@]3(C)CC(N)=O)[C@@H](CCC(N)=O)[C@]2(C)CC(N)=O.O.[Co+2]`, the viability [1] was 95.1% (inactive).
In the case of `C[C@H]1COCCN1c1cc(C2(S(=O)(=O)C3CC3)CC2)nc(-c2ccc(NC(=S)NCCO)cc2)n1`, the Potency [1] was 0.417 µM (active), the Potency [7] was 0.833 µM (active) and the Potency [2] was 93.4 nM (active). The Potency [3] was 105 nM (active) and the Potency [4] was 10.5 nM (active).
In the case of `Cc1ccnc(N(C)C(=S)N2CCN(c3cccc(C(F)(F)F)c3)CC2)c1`, the Potency [8] was 11.3 µM (active).
In the case of `Cc1ccc(NC(=O)Nc2nnc(Sc3ncnc4cc(OCCCN5CCOCC5)ccc34)s2)cc1`, the viability [1] was 111% (inactive), the Potency [7] was 14.8 µM (active) and the Potency [2] was 16.6 nM (active). The Potency [3] was 14800 nM (active).

— PubChem BioAssay (NCATS)
